This is a sample that favours compounds with a hit; in the whole collection about 6.6% have one here.
TGFb inhibitor: qHTS for Inhibitors of TGF-b; HepG2 CAGA-GFP TGF-b/SMAD3 reporter, GFP fluorescence, 18 h; TGF-beta stimulated, 500 pg/mL final; Potency, µM (top dose mostly 46.1 µM), usual class: inhibitors; 410,000 compounds, 1.2% hits; note: nearly all actives have a fitted effect of over 65% in size
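HEPG2 CAGA-GFP, 1000 cells/well; 2 h settle, 37 C; cpd via pin tool; TGF-b 500 pg/mL final; 18 h, 37 C; GFP imaging ex488/em500-530; %Activity normalised to -TGF-b and +DMSO controls; CRC fit, curve class.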
HT1080NT lethal: qHTS for induction of synthetic lethality in tumor cells producing 2HG: qHTS for the HT-1080-NT fibrosarcoma cell line; Potency, µM (titrated, usually from 46.1 µM), actives largely listed as cytotoxic; HT-1080-NT fibrosarcoma viability, CellTiter-Glo ATP luminescence, 48 h; 360,000 compounds, 1.6% hits;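 note: NT is the 2HG producing partner of a matched IDH1 knockdown line; nearly all actives have a fitted effect of over 55% in size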
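Read-out is CellTiter-Glo luminescence after 10 minutes at room temperature, following 48 hours' compound treatment of HT-1080-NT cells (750 cells/well, RPMI, 5% FBS, 37 degrees C).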
KB-3-1 tox: qHTS assay for MDR1-selective chemotherapeutics: Primary screen using the parental adenocarcinoma cell KB-3-1 | KB-3-1 viability, CellTiter-Glo ATP luminescence, 72 h | 400,000 compounds, 1.4% hits | Potency, µM (series often up to 46.1 µM), hits mostly cytotoxic; note: nearly all actives have a fitted effect of over 60% in size
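Viability of parental KB-3-1 cells, measured by CellTiter-Glo luminescence, followed a 72 h incubation at 37 °C with pinned compounds in phenol-red-free DMEM containing 10% FBS.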
KB-V1 MDR tox: qHTS assay for MDR1-selective chemotherapeutics: Primary screen using the drug-selected MDR subline cells KB-V1 | AID 1347076, 2019 | KB-V1 MDR cells viability, CellTiter-Glo, 72 h | 400,000 compounds, 3.4% hits | Potency, µM (series often up to 46.1 µM), usual class: cytotoxic; note: nearly all actives have a fitted effect of over 60% in size
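Compound-treated KB-V1 multidrug-resistant cells, 72 h, 37 degrees C; viability by CellTiter-Glo. Fitted qHTS curves give the values.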
HT1080 IDH1KD tx: qHTS for induction of synthetic lethality in tumor cells producing 2HG: qHTS for the HT-1080-IDH1KD cell line; HT-1080 IDH1 knockdown viability, ATP luminescence, 48 h; Potency, µM (titrated, usually from 46.1 µM), actives largely listed as cytotoxic; 360,000 compounds, 2% hits
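CellTiter-Glo luminescence after 48 h compound exposure at 37 degrees C of IDH1-knockdown HT-1080 cells in 5% FBS RPMI. %Activity scaled between DMSO wells and cell-free media wells, with curves fitted and assigned curve classes.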
HepG2 viability: qHTS for Inhibitors of TGF-b: Cytotox Counterscreen | Potency, µM (series often up to 46.1 µM), hits mostly cytotoxic | 410,000 compounds, 0.76% hits | HepG2 CAGA-GFP viability, ATP luminescence, 18 h
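HepG2 CAGA-GFP cells (1000/well, DMEM with 1% FBS) received compound, then TGF-beta at 500 pg/mL final, and were incubated 18 hours at 37 degrees C. Viability was read by CellTiter-Glo luminescence. Media-only wells were set as complete cell-killing and DMSO as no toxicity.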
Large screens that a line does not name were inactive. Calls come from the whole dose curve; as a rule, active = well fitted curve in the direction sought with a large enough effect; inconclusive = small, poorly fitted or top-dose-only effect, or another doubt; inactive = no such curve, though single readings can be large; an effect the other way counts as inactive or inconclusive.

COc1ccc(NCc2n[nH]c(=O)c3ccccc23)cc1	TGFb inhibitor inconclusive
O=C(CNC1CCCC1)Nc1ccc(N2CCCCCC2)cc1	KB-V1 MDR tox inconclusive, HT1080 IDH1KD tx inconclusive
CCCN(CC(=O)Nc1cc(C)on1)CC(=O)Nc1ccc(F)c(F)c1F	KB-V1 MDR tox 4.6µM
Nc1ccn([C@@H]2O[C@H](C(=O)N[C@H]3c4ccccc4C[C@H]3O)[C@@H](O)[C@H]2O)c(=O)n1	none
CCCC[n+]1ccn(C2=C([O-])c3ccccc3C(=O)/C2=N\S(=O)(=O)c2ccccc2)c1	TGFb inhibitor 8.9µM, HT1080NT lethal 11µM, KB-3-1 tox inconclusive, HT1080 IDH1KD tx 16µM, HepG2 viability 11µM
CCOc1ccc(/C=C/c2nc(C#N)c(N3CCN(CC)CC3)o2)cc1	none (no result: HT1080NT lethal, KB-3-1 tox, KB-V1 MDR tox, HT1080 IDH1KD tx)
C#CC[N+](C)(C)CC#Cc1ccc(C)cc1	HT1080NT lethal inconclusive, KB-3-1 tox 12µM, HT1080 IDH1KD tx inconclusive
OCCCN=C1CCCc2c1[nH]c1ccc(Cl)cc21	KB-3-1 tox 9.2µM, KB-V1 MDR tox 1.5µM
Cc1ccccc1NC(=S)Nc1cccc2cnccc12	KB-V1 MDR tox inconclusive
Cc1nn(-c2ccccc2)c(-n2cccc2)c1C(=O)N1CCN(c2ccccc2)CC1	TGFb inhibitor inconclusive (no result: HT1080NT lethal, HT1080 IDH1KD tx)
Cc1ccc(S(=O)(=O)c2cn(Cc3ccccc3)c3cc(N4CCCC4)c(F)cc3c2=O)cc1C	none (no result: HT1080NT lethal, HT1080 IDH1KD tx)
C=CCn1c(SCc2ccc(C(=O)Nc3ccccc3)cc2)nnc1-c1ccccc1	KB-V1 MDR tox 2.6µM
Cc1ccc2[nH]c(=O)c(CN(CCc3ccccc3)C(c3nnnn3Cc3ccco3)C(C)C)cc2c1 (stereo not given)	HT1080NT lethal inconclusive, KB-3-1 tox inconclusive, KB-V1 MDR tox inconclusive, HT1080 IDH1KD tx 16µM
CCOc1ccc(C(=O)NCC(=O)NCCSc2ccc(Br)cc2)cc1OCC	TGFb inhibitor inconclusive, KB-V1 MDR tox 3.7µM
Cc1ccc(-n2nnnc2CNC(=O)c2ccc(F)cc2)cc1C	none (no result: HT1080NT lethal, KB-3-1 tox, KB-V1 MDR tox, HT1080 IDH1KD tx)
CC(=O)c1ccc(N2CCN(C(=O)CCC(=O)Nc3ccc4nc(N5CCN(C)CC5)cc(C)c4c3)CC2)cc1	HT1080 IDH1KD tx 23µM
O=C(Nc1ccc(S(=O)(=O)N2CCCCC2)cc1)c1ccc(CN2CCOCC2)cc1	TGFb inhibitor inconclusive, KB-3-1 tox 7.31µM, KB-V1 MDR tox 2.06µM (no result: HT1080NT lethal, HT1080 IDH1KD tx)
Cc1noc(C)c1-c1ccc2nc[nH]c(=O)c2c1	TGFb inhibitor inconclusive, KB-3-1 tox 13µM, KB-V1 MDR tox inconclusive (no result: HT1080NT lethal, HT1080 IDH1KD tx)
O=S(=O)(N/N=C1/CC(c2ccccc2)Oc2ccccc21)c1ccc(Br)cc1 (stereo not given)	TGFb inhibitor inconclusive, KB-3-1 tox 18µM, KB-V1 MDR tox 23µM
Cc1[nH]c2ccccc2c1CN1CCC(Cc2ccccc2)CC1	TGFb inhibitor inconclusive, HT1080NT lethal inconclusive, KB-V1 MDR tox 18µM, HT1080 IDH1KD tx 23µM
COC(=O)c1sc2cccc(F)c2c1S(=O)(=O)N1CCN(c2ccc(F)cc2)CC1	TGFb inhibitor inconclusive (no result: HT1080NT lethal, HT1080 IDH1KD tx)
COc1ccc(S(=O)(=O)N2CCc3ccccc32)cc1OC	KB-3-1 tox inconclusive
Cc1ccccc1-c1cccc([C@@H]2C[C@H]3[C@H](CON3C)CN2Cc2ccccc2)c1	TGFb inhibitor 14µM, HT1080 IDH1KD tx inconclusive
COCCN1C[C@@H](CO)O[C@@H](n2cnc3c(NCCN(C)C)ncnc32)C1	none
Cc1nc(N2CCCCC2)sc1C(=O)c1cccc([N+](=O)[O-])c1	KB-V1 MDR tox inconclusive
COc1cc(/C=N/Nc2ccccc2[N+](=O)[O-])cc(OC)c1O	none
CCc1cccc(C)c1NC(=O)c1cnn(-c2ccc(OC)cc2)c1C1CCN(C(=O)OC(C)(C)C)CC1	TGFb inhibitor inconclusive, KB-3-1 tox inconclusive (no result: HT1080NT lethal, HT1080 IDH1KD tx)

Screening data from PubChem BioAssay.
